Rows were chosen to be rich in hits. Some 21% of all compounds tested hit in one or more screens of this group.
Pf growth 48h – inhibits P. falciparum growth in the first generation, 48 h | Potency, µM (doses to about 28.7 µM), for the others: top-dose activity change, negative = inhibition, most hits filed as inhibitors | 310,000 tested, 5.9% active | P. falciparum luciferase growth in erythrocytes, 48 h | AID 504832; further: potency means the concentration at half of the fitted maximal effect; on the % scale 0 is the no-effect control and ±100 the full control effect
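Luciferase-expressing parasites in RBCs, 2% Hct / 0.1% parasitemia final; RPMI 1640 + 0.5% Albumax; 37 C, 5% CO2, one generation; luminescence read-out, lower signal = inhibition.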
Shiga toxin inh – blocks Shiga toxin action in Vero cells. Vero cells, Shiga toxin protein synthesis inhibition reporter. inhibition, % at 38.7 µM. 290,000 tested, 9.2% active; in the data active means inhibition mostly above about 28%, no sharp cut-off; inactive means mostly below about 43%; further: 0% is about no effect
CHX counter – counter-screen for Shiga toxin inhibitors: cycloheximide protein synthesis inhibition; cell reporter, cycloheximide protein synthesis inhibition counterscreen; 300,000 tested, 12% active; max response, %; in the data active means max response mostly above about 13%, no sharp cut-off; inactive means mostly below about 14%; further: read at 38.3 µM for the half of the compounds with a filed dose; 0% is about no effect
HCV inh – blocks hepatitis C virus; Huh7.5.1 HCVcc-Cre infection, luciferase reporter, 44 h; Potency, µM (titrated, usually from 41.8 µM), inactives show at the highest dose activity change, negative = inhibition, usual class: inhibitors; 340,000 tested, 3.4% active; AID 651820; further: potency means the concentration at half of the fitted maximal effect; on the % scale 0 is the no-effect control and ±100 the full control effect
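Whole-lifecycle infectious HCVcc-Cre system; cells 1,000/well, compound then virus (~0.5 moi) added 4 h after plating, 44 h culture. Luciferase read 15 sec following 15 min substrate incubation, room temp.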
HCMV antiviral – inhibitors of human cytomegalovirus | 410,000 tested, 4.5% active | activity change, negative = inhibition, % at 57.5 µM | HFF cells, HCMV-luciferase reporter, 72 h; hits give low values; in the data active means activity change below about -60%; inconclusive means no clear call, values can overlap the other calls; inactive means above about -39%; further: on the % scale 0 is the no-effect control and ±100 the full control effect
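Screen run at 2 compound doses on HFFs infected with reporter HCMV, MOI 1 PFU/cell. Luciferase activity from cell lysates at 72 h post infection gave inhibition relative to buffer-only and Salinomycin wells.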
Pf growth 96h – P. falciparum growth inhibition at 96 hours. P. falciparum luciferase reporter growth, 96 h. Potency, µM (doses to about 28.7 µM), for the others: top-dose activity change, negative = inhibition, most hits filed as inhibitors. 320,000 tested, 6.9% active. AID 504834; further: potency means the concentration at half of the fitted maximal effect; on the % scale 0 is the no-effect control and ±100 the full control effect
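Cell-based qHTS: luciferase-tagged P. falciparum in erythrocytes (2% hematocrit, 0.05% parasitemia final) incubated with compounds for 96 hours, 37 C, 5% CO2; luciferase detection reagent then added and luminescence measured.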
* = called active by the depositor; ? = inconclusive; · = no result shown; [ ] = remark or other dose. Unless noted, the call rests on the fitted dose curve; in most records, active means well fitted inhibition curve with a large enough effect; inconclusive means small, poorly fitted or top-dose-only effect, or another doubt; inactive means no such curve, though single readings can be large or run the other way.

SMILES	Pf growth 48h	Shiga toxin inh	CHX counter	HCV inh	HCMV antiviral	Pf growth 96h
NS(=O)(=O)c1ccc(NC(=O)CN2C(=O)C3C4C=CC(C4)C3C2=O)cc1 (centres undefined)	21%	-10	0	?	18	29%
Cc1cc(=O)oc2cc(NC(=O)c3cc(F)ccc3F)ccc12	301%	·	·	-22%	-3	40%
CCCCOc1ccc(C2=CSC3=NCCN23)cc1[N+](=O)[O-]	?	2	-2	?	101	0%
Cc1nc(N)sc1C(=O)NN	75%	82*	23*	4%	-7	37%
CCCc1cc(F)c(S(=O)(=O)N2CCN(S(=O)(=O)c3ccc4c(c3)OCCO4)CC2)cc1F	·	-8	-5	·	·	·
CC(=O)N1C=CN(C(C)=O)C(c2cn(C)c3ccccc23)C1c1cn(C)c2ccccc12 (centres undefined)	3.3µM*	-4	-4	?	29	80%
Cn1ncc2c(Nc3ccccc3Cl)nc(Nc3ccccc3Cl)nc21	7.4µM*	-5	-4	6.3µM*	-17	?
CCOC(=O)Nc1ccc2c(CN3C(=O)NC4(CCCC4)C3=O)cc(=O)oc2c1	?	15	10	?	-2	?
CCc1ccc(NC(=O)c2nc(S(=O)(=O)Cc3ccccc3)ncc2Cl)cc1	42%	-10	-8	·	-100*	?
CC(C)CN(CC(C)C)C(=O)CN1C(=O)NC2(CCCc3ccccc32)C1=O (centres undefined)	-26%	-3	13	-12%	-13	-24%
COc1cccc(NC(=O)Nc2cccc(C)n2)c1	109%	92*	53*	-24%	1	?
CN(C)CCN(C(=O)c1cccc(N2C(=O)CCC2=O)c1)c1nc2ccc(Br)cc2s1	-27%	35	13*	-13%	1	6%
Cc1ccccc1OCC(=O)Nc1ccccc1C(=O)OCc1cc(=O)n2c(C)csc2n1	·	·	·	·	-75*	·
Nn1c(CSc2ccccn2)nc2ccccc2c1=O	·	83*	44*	3%	7	?
COc1cccc(NC(=O)C2CCC2)c1	-14%	·	·	5%	20	14%
C=CCCc1ccc(C#N)c(SCc2c(C(=O)OCC)c3cc(OC(C)=O)c(Br)cc3n2C)n1	5.2µM*	-3	-3	?	·	0%
Cc1noc(NS(=O)(=O)c2ccc(N/C=C\C(=O)c3ccc(F)cc3)cc2)c1C	11%	90*	61*	15%	35	-45%[1.15 µM]
O=C(Cc1c(F)cccc1Cl)Nc1ccc(S(=O)(=O)Nc2nccs2)cc1	?	5	-4	19%	59	50%
Cc1c(OCC(=O)N2CCC(C(=O)O)CC2)ccc2c1oc(=O)c1ccccc12	-7%	4	-4	16%	-8	48%
Cc1oc(-c2ccc(Cl)cc2)nc1CN1CCCC(C(=O)NCc2cccnc2)C1 (centres undefined)	3%	-6	3	1µM*	-84*	0%
Cc1ccc(C(=O)Nc2ccc(N3CCN(S(C)(=O)=O)CC3)cc2)cc1	·	-3	10	6%	21	16%
O=C(Nc1ccccc1C(=O)OCC(=O)N1CCc2ccccc2C1)c1ccco1	?	73*	42*	8%	3	-5%
CC(C)c1ccccc1NC(=O)CNCCc1ccc(C(F)(F)F)cc1	?	-6	-5	-9%	?	?
O=C(NCC(c1ccco1)N1CCCC1)c1cc2ccccc2s1 (centres undefined)	2.6µM*	·	·	-19%	-11	4.1µM*
CC(C(=O)OCc1nnc(-c2ccccc2)o1)N1C(=O)C2CCCCC2C1=O (centres undefined)	55%	70*	37*	18%	9	160%
CN=C1SC(CC(=O)Nc2ccccc2F)C(=O)N1C (centres undefined)	16%	7	2	9%	-39	10%
CC(C)C(=O)N1CCC(n2nccc2NC(=O)CCOc2ccccc2)CC1	-11%	17	17*	2%	-29	?
Cc1c(C(=O)Nc2cc(F)cc(F)c2)cnn1-c1ccccc1	62%	·	52*	11µM*	43	26%

High-throughput results (PubChem BioAssay)
